Data published in a collection of fitness landscapes (doi:10.1016/j.celrep.2020.107928).
Whole data set: some 81,000 sequences, median “one-hybrid fitness for binding parS DNA” near -0.17, cut for the highest 2% near 0.51. The sample holds the highest values, similar sequences and a random draw of the others, so the mix is not that of the screen.

B1: Caulobacter ParB omega fusion; a variant is named by its letters at X, in order, B8GW30 (parent)
chain: MESVVVGEPGMSEGRRGLGRGLSALLGEVDAAPAQAPGEQLGGSREAPIEILQRNPDQPRRTFREEDLEDLSNSIREKGVLQPILVRPSPDTAGEYQIVAGERAWRAAQRAGLKTVPIMVRELDDLAVLEIGIIENVQRADLNVLEEALSYKVLMEKFERTQENIAQTIGKSXSHVANXMRLLXLPDEVQSYLVSGELTAXHARAIAAAADPVALAKQIIEGGLSVRETEALARKAPNLSAGKSKGGRPPRVKDTDTQALESDLSSVLGLDVSIDHRGSTGTLTITYATLEQLDDLCNRLTRGI

Variants of: B1
Assay: one-hybrid fitness for binding parS DNA (scaled: cognate 1, non-cognate 0); higher = stronger binding
Conditions: with parS DNA site
Outline: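 In E. coli USO, a HIS3 reporter with its site placed 19 bp from the promoter was used to select Caulobacter ParB variants randomised at four specificity codons. Growth lasted 48 hours at 37°C on histidine-free M9 containing 0.1 mM IPTG and 5 mM 3-AT. Fitness was taken as the log change in variant-to-wild-type read ratio from Illumina sequencing of pre- and post-selection plasmids, rescaled between the non-cognate and cognate sites.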

one-hybrid fitness for binding parS DNA, 0.609:
RLCA

one-hybrid fitness for binding parS DNA, 0.93:
RQDG

one-hybrid fitness for binding parS DNA, 0.412:
RQCY

one-hybrid fitness for binding parS DNA, 0.903:
RHRG

one-hybrid fitness for binding parS DNA, 0.958:
RHSG

one-hybrid fitness for binding parS DNA, 0.727:
RLRA

one-hybrid fitness for binding parS DNA, 0.613:
RIYA

one-hybrid fitness for binding parS DNA, 0.97:
RQRG
RQCG

one-hybrid fitness for binding parS DNA, 0.232:
RHRH

one-hybrid fitness for binding parS DNA, 0.62:
RLNA

one-hybrid fitness for binding parS DNA, 0.21:
VEMW

one-hybrid fitness for binding parS DNA, 1.01:
RQHG
RQNG

one-hybrid fitness for binding parS DNA, 0.451:
RIEA

one-hybrid fitness for binding parS DNA, 0.661:
RIGA

one-hybrid fitness for binding parS DNA, 0.539:
RIWA

one-hybrid fitness for binding parS DNA, 0.608:
RISA

one-hybrid fitness for binding parS DNA, 0.249:
RQRH

one-hybrid fitness for binding parS DNA, 0.984:
RQSG

one-hybrid fitness for binding parS DNA, 0.877:
RQWG

one-hybrid fitness for binding parS DNA, 0.574:
RIHA

one-hybrid fitness for binding parS DNA, 0.576:
RILA
RIQA

one-hybrid fitness for binding parS DNA, 0.99:
RQQG

one-hybrid fitness for binding parS DNA, 0.982:
RQLG

one-hybrid fitness for binding parS DNA, 0.469:
RQQN

one-hybrid fitness for binding parS DNA, 0.499:
RIIA

one-hybrid fitness for binding parS DNA, 0.672:
RIRA

one-hybrid fitness for binding parS DNA, 0.994:
RQYG

one-hybrid fitness for binding parS DNA, 0.29:
RIPA

one-hybrid fitness for binding parS DNA, 0.216:
RQNF

one-hybrid fitness for binding parS DNA, 0.231:
RQHF

one-hybrid fitness for binding parS DNA, 0.588:
RLDA

one-hybrid fitness for binding parS DNA, 0.233:
RQWM

one-hybrid fitness for binding parS DNA, 0.939:
RHGG

one-hybrid fitness for binding parS DNA, ≤ 0.2:
YFQT
TWNC
KIDC
YREL
QRPG
ANRV
RHGH
RHSQ
RHGP
RHSR
RHRP
KVHG
IAKA
MESK
TRMT
GQVV
AIVR
KQMS
GWHV
VEGN
TSSY
DLDA
ALYA
NLCA
DLYA
RDNA
DLCA
NLNA
ASVG
YGDG
VARP
TRNE
SERK
TYPS
QKME
QGRS
LGAW
LDKA
WVHI
DLRA
NLRA
SEQC
TFQR
NICA
NISA
HSNV
QGKW
YPTH
PDPT
YNHR
PMSC
NLLT
NQHT
WWRT
PCFG
YQHR
NIRA
TSST
VTVI
IMSG
ENNW
TFVM
KSAC
DWTC
TPML
CISV
THES
MCDC
NYQC
NSQY
HMPR
PPDT
ARRF
RQDH
RQDD
RQHK
RQWK
RQRP
WATG
TFEV
KKQL
SPRE
VHIS
HAND
MQAL
RQQH
RQLD
RQYD
RQYH
RQLH
YEKG
MTTE
PMRC
TKTN
ESQE
PCYG
FVTS
VWVK
TAGS
QLHQ
GGAM
MKCT
RQSH
RQCR
RQGQ
RQSD
NETE
YGVD
VVSY
LSGR

one-hybrid fitness for binding parS DNA, 0.525:
RICA

one-hybrid fitness for binding parS DNA, 0.607:
RLYA

one-hybrid fitness for binding parS DNA, 0.234:
RQGF

one-hybrid fitness for binding parS DNA, 0.325:
RQNM

one-hybrid fitness for binding parS DNA, 0.945:
RQGG
